# According to the supplement of paper PMC8975748:
# Where a name gives a salt, the structure may show the parent alone. ± gives the standard deviation of the averaged measurements.
# What was measured:
# [1] = test system: Saccharomyces cerevisiae BY4741 SeMeCo community; experiment: mean cell size (pixel area) (pixels); higher = larger cells; conditions: 10 µM; 24 h; SM minimal medium
# How it was run: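 Yeast cells were fixed with paraformaldehyde, imaged by automated confocal microscopy and analysed in Harmony to obtain mean cell pixel area per well. They came from a four-plasmid fluorescent Saccharomyces cerevisiae BY4741 community, each plasmid complementing one auxotrophy and carrying a fluorescent marker. Before imaging, 70 µl of culture at OD600 = 0.3 was incubated for 24 h in SM medium in 384-well plates predosed acoustically with drug (final 10 µM). Values are means of 3 replicates. Same SeMeCo high-content imaging drug screen: Selleck FDA-approved drugs at 10 µM, 24 h in SM medium, 384-well plates, 3 replicates.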
# [2] = test system: Saccharomyces cerevisiae BY4741 SeMeCo community; experiment: z-score of prototroph abundance vs DMSO median; higher = larger share of this subpopulation than in DMSO controls; conditions: 10 µM; 24 h; SM minimal medium; subpopulation (auxotrophy): Prototroph
# How it was run: (§1)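 Four plasmids, each restoring a single auxotrophy and encoding a distinct fluorescent protein, were carried by a Saccharomyces cerevisiae BY4741 community. After overnight growth to OD600 1.0 and dilution to 0.3, 70 µl per well was grown for 24 h in minimal SM medium on 384-well plates acoustically predosed with library drugs at 10 µM final. Following paraformaldehyde fixation, automated confocal microscopy was used, with single-auxotroph fluorescent strains defining thresholds and autofluorescence correction. Subpopulation abundance was then scored as a z-score against the vehicle-well median.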
# [3] = test system: Saccharomyces cerevisiae BY4741 SeMeCo community; experiment: z-score of subpopulation abundance vs DMSO median, subpopulation auxotrophic for M; higher = larger share of this subpopulation than in DMSO controls; conditions: 10 µM; 24 h; SM minimal medium; subpopulation (auxotrophy): M
# How it was run: as §1
# [4] = test system: Saccharomyces cerevisiae BY4741 SeMeCo community; experiment: z-score of subpopulation abundance vs DMSO median, subpopulation auxotrophic for L; higher = larger share of this subpopulation than in DMSO controls; conditions: 10 µM; 24 h; SM minimal medium; subpopulation (auxotrophy): L
# How it was run: as §1
# [5] = test system: Saccharomyces cerevisiae BY4741 SeMeCo community; experiment: z-score of subpopulation abundance vs DMSO median, subpopulation auxotrophic for U; higher = larger share of this subpopulation than in DMSO controls; conditions: 10 µM; 24 h; SM minimal medium; subpopulation (auxotrophy): U
# How it was run: as §1
# [6] = test system: Saccharomyces cerevisiae BY4741 SeMeCo community; experiment: z-score of subpopulation abundance vs DMSO median, subpopulation auxotrophic for H; higher = larger share of this subpopulation than in DMSO controls; conditions: 10 µM; 24 h; SM minimal medium; subpopulation (auxotrophy): H
# How it was run: as §1
# [7] = test system: Saccharomyces cerevisiae BY4741 SeMeCo community; experiment: z-score of subpopulation abundance vs DMSO median, subpopulation auxotrophic for LU; higher = larger share of this subpopulation than in DMSO controls; conditions: 10 µM; 24 h; SM minimal medium; subpopulation (auxotrophy): LU
# How it was run: as §1
# [8] = test system: Saccharomyces cerevisiae BY4741 SeMeCo community; experiment: z-score of subpopulation abundance vs DMSO median, subpopulation auxotrophic for LM; higher = larger share of this subpopulation than in DMSO controls; conditions: 10 µM; 24 h; SM minimal medium; subpopulation (auxotrophy): LM
# How it was run: as §1
# [9] = test system: Saccharomyces cerevisiae BY4741 SeMeCo community; experiment: z-score of subpopulation abundance vs DMSO median, subpopulation auxotrophic for HM; higher = larger share of this subpopulation than in DMSO controls; conditions: 10 µM; 24 h; SM minimal medium; subpopulation (auxotrophy): HM
# How it was run: as §1
# [10] = test system: Saccharomyces cerevisiae BY4741 SeMeCo community; experiment: z-score of subpopulation abundance vs DMSO median, subpopulation auxotrophic for HU; higher = larger share of this subpopulation than in DMSO controls; conditions: 10 µM; 24 h; SM minimal medium; subpopulation (auxotrophy): HU
# How it was run: as §1
# [11] = test system: Saccharomyces cerevisiae BY4741 SeMeCo community; experiment: z-score of subpopulation abundance vs DMSO median, subpopulation auxotrophic for UM; higher = larger share of this subpopulation than in DMSO controls; conditions: 10 µM; 24 h; SM minimal medium; subpopulation (auxotrophy): UM
# How it was run: as §1
# [12] = test system: Saccharomyces cerevisiae BY4741 SeMeCo community; experiment: z-score of subpopulation abundance vs DMSO median, subpopulation auxotrophic for HL; higher = larger share of this subpopulation than in DMSO controls; conditions: 10 µM; 24 h; SM minimal medium; subpopulation (auxotrophy): HL
# How it was run: as §1
# [13] = test system: Saccharomyces cerevisiae BY4741 SeMeCo community; experiment: z-score of subpopulation abundance vs DMSO median, subpopulation auxotrophic for HLU; higher = larger share of this subpopulation than in DMSO controls; conditions: 10 µM; 24 h; SM minimal medium; subpopulation (auxotrophy): HLU
# How it was run: as §1
# [14] = test system: Saccharomyces cerevisiae BY4741 SeMeCo community; experiment: z-score of subpopulation abundance vs DMSO median, subpopulation auxotrophic for HLM; higher = larger share of this subpopulation than in DMSO controls; conditions: 10 µM; 24 h; SM minimal medium; subpopulation (auxotrophy): HLM
# How it was run: as §1
# [15] = test system: Saccharomyces cerevisiae BY4741 SeMeCo community; experiment: z-score of subpopulation abundance vs DMSO median, subpopulation auxotrophic for HUM; higher = larger share of this subpopulation than in DMSO controls; conditions: 10 µM; 24 h; SM minimal medium; subpopulation (auxotrophy): HUM
# How it was run: as §1
# [16] = test system: Saccharomyces cerevisiae BY4741 SeMeCo community; experiment: z-score of subpopulation abundance vs DMSO median, subpopulation auxotrophic for LUM; higher = larger share of this subpopulation than in DMSO controls; conditions: 10 µM; 24 h; SM minimal medium; subpopulation (auxotrophy): LUM
# How it was run: as §1
# [17] = test system: Saccharomyces cerevisiae BY4741 SeMeCo community; experiment: z-score of subpopulation abundance vs DMSO median, subpopulation auxotrophic for HLUM; higher = larger share of this subpopulation than in DMSO controls; conditions: 10 µM; 24 h; SM minimal medium; subpopulation (auxotrophy): HLUM
# How it was run: as §1
Structure (SMILES),mean cell size [1],z-score of prototroph abundance [2],z-score of subpopulation abundance [3],z-score of subpopulation abundance [4],z-score of subpopulation abundance [5],z-score of subpopulation abundance [6],z-score of subpopulation abundance [7],z-score of subpopulation abundance [8],z-score of subpopulation abundance [9],z-score of subpopulation abundance [10],z-score of subpopulation abundance [11],z-score of subpopulation abundance [12],z-score of subpopulation abundance [13],z-score of subpopulation abundance [14],z-score of subpopulation abundance [15],z-score of subpopulation abundance [16],z-score of subpopulation abundance [17]
O=C(O)C1=C(CSc2nnnn2CS(=O)(=O)O)CS[C@@H]2[C@H](NC(=O)[C@H](O)c3ccccc3)C(=O)N12 [Cefonicid sodium],12.47 ± 0.07,0.12,-0.38,-0.08,0.61,0.28,0.98,-0.87,-0.77,0.75,0.3,0.41,0.39,0.46,-0.26,-0.25,0.08
CC(N)C12CC3CC(CC(C3)C1)C2 (stereo not drawn) [Rimantadine],12.5 ± 0.14,-1.12,0.39,0.04,0.97,0.34,0.71,0.09,0.19,1.15,1.1,-0.19,0.68,0.47,0.67,0.08,-0.32
C[N+](C)(C)CCOC(=O)CCC(=O)OCC[N+](C)(C)C [Succinylcholine Chloride Dihydrate],12 ± 0.24,0.17,1.02,-0.65,0.38,–,-1.48,0.01,0.1,-0.93,0.5,-0.8,-0.97,-0.3,-0.03,-0.49,0.02
"C[C@@H](CN1CC(=O)NC(=O)C1)N1CC(=O)NC(=O)C1 [Dexrazoxane HCl (ICRF-187, ADR-529)]",12.49 ± 0.096,0.46,0.18,-1.96,0.64,–,-0.36,-1.65,-0.36,-0.7,0.22,-1.52,-1.07,-0.81,-0.23,-0.98,-0.79
CC[C@H](C)C(=O)O[C@H]1CCC=C2C=C[C@H](C)[C@H](CC[C@@H]3C[C@@H](O)CC(=O)O3)[C@H]21 [Mevastatin],11.6 ± 0.14,0.08,-0.77,-0.41,0.22,-0.21,0.06,-0.31,-0.1,0.2,0.52,0.72,0.15,-0.6,-0.29,-0.11,-0.71
COc1c(N2C[C@@H]3CCCN[C@@H]3C2)c(F)cc2c(=O)c(C(=O)O)cn(C3CC3)c12 [Moxifloxacin HCl],12.3 ± 0.15,-0.74,0.89,2.07,-0.98,0.53,-0.22,2.74,0.67,-0.55,-0.68,1.26,-0.07,0.72,0.22,0.77,1.08
Clc1ccc(COC(Cn2ccnc2)c2ccc(Cl)cc2Cl)cc1 (stereo not drawn) [Econazole nitrate],11.9 ± 0.2,-8.44,-2.24,-3.48,3.05,15.7,1.14,-1.64,2.52,12.4,10.3,5.56,6.46,10.7,6.6,1.67,9.87
"O=c1[nH]cc(F)c(=O)[nH]1 [Fluorouracil (5-Fluoracil, 5-FU)]",13.9 ± 0.2,-10.5,-2.62,-0.27,0.26,13.4,0.59,0.7,18.4,8.79,2.82,6.71,10.4,22.3,12.3,3.63,22.5
CCOc1ccc(NC(C)=O)cc1 [Phenacetin],12.6 ± 0.17,-0.61,0.1,-0.65,0.86,–,0.1,-1.19,0.08,0.77,0.96,-0.01,0.79,0.8,1.17,-0.17,0.17
Cc1ccc(Cl)c(Nc2ccccc2C(=O)O)c1Cl [Meclofenamate Sodium],12.7 ± 0.19,1.11,0.25,-0.25,-0.1,-0.35,-0.57,-0.57,-0.47,-0.21,-0.07,-0.49,-0.7,-0.85,-0.63,-0.74,-0.31
CC[C@H]1OC(=O)C[C@@H](O)[C@H](C)[C@@H](O[C@@H]2O[C@H](C)[C@@H](O)[C@H](N(C)C)[C@H]2O)[C@@H](CCN2C[C@H](C)C[C@H](C)C2)C[C@@H](C)C(=O)/C=C/C(C)=C/[C@@H]1CO[C@@H]1O[C@H](C)[C@@H](O)[C@@H](OC)[C@H]1OC [Tilmicosin phosphate],12.3 ± 0.3,0.18,-0.36,0.06,-0.3,2.1,-0.57,-0.81,-0.03,-0.34,-0.01,-0.13,-0.18,-0.09,-0.09,-0.25,-0.75
CCC(C)(Oc1ccc(C2(c3ccc(OC(C)(CC)C(=O)O)cc3)CCCCC2)cc1)C(=O)O (stereo not drawn) [Clinofibrate],13.24 ± 0.13,0.14,0.41,-2.3,0.34,1.7,-0.18,-1.21,-0.03,0.11,-2.08,-0.48,0.73,2.85,-0.82,-1.09,0.45
CCCNCC(O)COc1ccccc1C(=O)CCc1ccccc1 (stereo not drawn) [Propafenone HCl],12.36 ± 0.1,0.15,-0.38,-0.54,0.55,-0.52,-0.32,0.27,-0.15,0.58,0.94,-0.37,-0.61,-0.63,-0.3,0.61,0.05
